Beta cell apopt – beta cell apoptosis inhibition; INS-1E cytokine-induced death, ATP luminescence, 48 h; percent of positive-control rescue, neutral wells zero; AID 435005; hit rate 0.8% among 300,000; protection from apoptosis, % (no concentration beside the values);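 active means Every replicate reaches about 75%, or at least half do and their mean reaches it too, limit read from the data; inconclusive means At least half of replicates reach the limit but their mean does not; inactive means Under half of replicates reach the limit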;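 further: higher means more ATP so stronger rescue from cytokine killing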
CSC inhib – cancer stem cell inhibition; AID 2717; hit rate 1.1% among 300,000; cancer stem cell-like cells viability, luminescence; inhibition, % at 7.5 µM; in the data active means inhibition above about 75%; inconclusive means no clear call, values can overlap the other calls; tested in HMLE shEcad cells
Mdm2-MdmX inh – human Mdm2/MdmX binding inhibition; AID 485346; hit rate 3% among 330,000; O15151+Q00987; SaOS-2 split-luciferase Mdm2/MdmX complementation, luminescence; inhibition, % at 8 µM;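 active means inhibition of at least 50% at 8 µM in the primary screen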
Target sequence (O15151 whole entry, looked up): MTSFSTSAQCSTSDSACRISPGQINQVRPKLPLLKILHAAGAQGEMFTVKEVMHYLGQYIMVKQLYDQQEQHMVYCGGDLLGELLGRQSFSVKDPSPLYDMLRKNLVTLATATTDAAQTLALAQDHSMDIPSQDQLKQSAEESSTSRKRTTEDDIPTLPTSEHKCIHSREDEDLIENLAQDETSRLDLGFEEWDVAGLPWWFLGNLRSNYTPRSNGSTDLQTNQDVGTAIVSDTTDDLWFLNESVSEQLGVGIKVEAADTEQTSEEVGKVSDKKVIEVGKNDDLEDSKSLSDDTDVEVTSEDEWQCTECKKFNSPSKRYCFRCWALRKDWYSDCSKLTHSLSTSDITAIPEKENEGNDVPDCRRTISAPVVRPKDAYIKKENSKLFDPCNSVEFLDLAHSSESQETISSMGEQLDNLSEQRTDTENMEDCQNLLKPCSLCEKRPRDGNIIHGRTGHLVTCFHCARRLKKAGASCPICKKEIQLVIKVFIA
Target sequence (Q00987 whole entry, looked up): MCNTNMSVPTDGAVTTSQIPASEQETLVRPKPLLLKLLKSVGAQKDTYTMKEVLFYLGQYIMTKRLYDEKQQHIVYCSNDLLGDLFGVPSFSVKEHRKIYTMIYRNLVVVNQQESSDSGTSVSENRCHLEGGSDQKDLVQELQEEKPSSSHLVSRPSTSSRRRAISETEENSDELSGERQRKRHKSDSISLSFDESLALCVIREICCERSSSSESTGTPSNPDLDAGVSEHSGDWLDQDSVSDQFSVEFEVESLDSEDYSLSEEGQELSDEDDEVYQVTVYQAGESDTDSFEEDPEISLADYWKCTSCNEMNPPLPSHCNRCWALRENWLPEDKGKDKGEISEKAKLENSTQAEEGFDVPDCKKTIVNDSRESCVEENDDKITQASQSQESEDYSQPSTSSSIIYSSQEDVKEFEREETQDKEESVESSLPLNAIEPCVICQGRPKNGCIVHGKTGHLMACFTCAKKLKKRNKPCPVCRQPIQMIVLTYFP
MPTP block – inhibitors of mitochondrial permeability transition pore | inhibition, % at 10 µM | isolated mouse mitochondria, Ca2+ swelling absorbance, 30 min | hit rate 1.4% among 360,000;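 active means inhibition of 50% or more, scaled per plate between neutral and stimulator controls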
SKKanGAS inh – inhibitors of SKKanGAS S. pyogenes growth in kanamycin (SK-promoter or general growth effect); inhibition, % at 7.5 µM; hit rate 1.3% among 300,000; BacTiter-Glo, 6 h;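 active means mean replicate score, as percent of positive control median, at least 50; inconclusive means mean below 50 but one replicate at or above 50; inactive means mean and every replicate below 50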;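 further: strain carries kanamycin resistance gene driven by streptokinase promoter and grows in 40 µg/ml kanamycin; loss of luminescence reflects streptokinase promoter inhibition or plain growth inhibition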
Calb FLC – C. albicans growth modulation with fluconazole; hit rate 0.57% among 300,000; AID 1979; growth inhibition, % (concentration not given with the values); C. albicans CaCi-2 (fluconazole-resistant clinical isolate) + fluconazole, Alamar Blue growth, 48 h;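 active means growth inhibition above about 58% in most replicates, limit read from the data, passing the limit was not always enough; inconclusive means exactly half the replicates above a set limit; inactive means most replicates below a set limit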;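 further: all wells also contain fluconazole at 8 µg/ml as a sub-toxic cotreatment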
Mdm2-MdmX conf – confirmation of human Mdm2/MdmX interaction inhibitors; inhibition, % at 8 µM; shares compounds with Mdm2-MdmX inh; AID 489028; Mdm2-MdmX binding, luminescent assay; hit rate 55% among 10,000; in the data active means inhibition above about 40%
Full FLuc ctr – full-length luciferase inhibition in Mdm2/MdmX counter-screen. shares compounds with Mdm2-MdmX inh. SaOS-2 full-length luciferase counterscreen, luminescence. inhibition, % at 8 µM. hit rate 77% among 6,200;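 active means mean inhibition at 8 µM reaching about 37%, which flags the compound as non-specific, limit read from the data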;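 further: p53-null SaOS-2 cells with luciferase driven by a doxycycline-inducible promoter; compound on cells about two nights before reading with doxycycline added after day one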
Each line names hits and unclear results; the compound was inactive in the other large screens (follow-up assays come after a bar, where shown). The list is not random: actives were taken first. Their share in the collection is about 5.4%.

CC(Nc1nc(N2CCCCC2)nc2ccccc12)c1ccccc1 (configuration not stated)	Mdm2-MdmX inh 54.2 (no result: CSC inhib) | Mdm2-MdmX conf 47.0 | Full FLuc ctr 72.5
NC(=O)c1ccsc1NC(=O)c1ccc(S(=O)(=O)N2CCCc3ccccc32)cc1	Mdm2-MdmX inh 59.1 (no result: Beta cell apopt) | Mdm2-MdmX conf inactive
O=C(CN1CCN(c2cccc(Cl)c2)CC1)c1ccc(O)cc1O	none
CC(C)CN1C(=O)C(=O)N(CC(=O)N(C)CC(=O)Nc2ccc(Cl)c(C(F)(F)F)c2)C1=O	none (no result: CSC inhib, SKKanGAS inh, Calb FLC)
O=C(NN=Cc1c(F)c(F)c(F)c(F)c1F)c1ccc(NS(=O)(=O)c2cccs2)cc1	Mdm2-MdmX inh 53 (no result: SKKanGAS inh, Calb FLC) | Mdm2-MdmX conf inactive
N=c1c(C(=O)NC2CCCCC2)cc2c(=O)n3ccccc3nc2n1Cc1ccco1	Mdm2-MdmX inh 55.6 (no result: CSC inhib) | Mdm2-MdmX conf 44.1 | Full FLuc ctr inactive
Cc1cccc(C)c1-n1nnnc1C(c1cccs1)N1CCN(C/C=C/c2ccccc2)CC1 (configuration not stated)	none (no result: Beta cell apopt, CSC inhib, Mdm2-MdmX inh, SKKanGAS inh, Calb FLC)
O=C1CC(C(=O)NC2CCCCC2)C2(CCCCC2)O1 (configuration not stated)	none
COc1ccc(NC(=O)c2cc(-c3ccncc3)nc3ccccc23)c(OC)c1	none (no result: CSC inhib, SKKanGAS inh, Calb FLC)
CCOc1cc(/C=N/NC(=O)c2ccc(O)cc2)ccc1Oc1nc(Cl)ncc1F	none
COc1ccc(-c2nc(-c3ccccc3)c(-c3cc([N+](=O)[O-])ccc3C)[nH]2)cc1O	none
Cc1cc(=O)n2[nH]c(-c3ccc(F)cc3)nc2n1	none
OCCNCCSc1nc(C2CCCCC2)n(-c2ccccc2Cl)n1	none
COc1cc2nc(N(CCCN(C)C)C(=O)c3ccc(S(=O)(=O)N(C)C4CCCCC4)cc3)sc2cc1OC	none (no result: Beta cell apopt)
COc1ccc(C2c3ccc4ccccc4c3Oc3ncn(CCN(C)C)c(=N)c32)cc1 (configuration not stated)	Mdm2-MdmX inh 91 | Mdm2-MdmX conf 43 | Full FLuc ctr 64
CC(C)(C)C1C/C(=C/c2ccccn2)C(=O)/C(=C/c2ccccn2)C1 (configuration not stated)	Beta cell apopt 109.0, Mdm2-MdmX inh 99.5 | Mdm2-MdmX conf 99.9 | Full FLuc ctr 51.2
C[C@@H]1CN([C@H](C)CO)C(=O)c2cc(NC(=O)Cc3ccccc3)ccc2O[C@H]1CN(C)Cc1ccc(Oc2ccccc2)cc1	Mdm2-MdmX inh 73 (no result: SKKanGAS inh, Calb FLC) | Mdm2-MdmX conf inactive
O=[N+]([O-])c1ccc(/C=N/Nc2ncccc2[N+](=O)[O-])s1	none
COc1cc(/C=C/C(=O)OCC(=O)c2c(N)n(C)c(=O)n(C)c2=O)ccc1OC(F)F	none
CC(=O)Nc1ccc(C=NNC(=O)c2ccc(NS(=O)(=O)c3cccs3)cc2)cc1	none (no result: SKKanGAS inh, Calb FLC)
CC1CCN(Cc2c(O)ccc3c(=O)c(-c4nc5ccccc5s4)c(N)oc23)CC1	Mdm2-MdmX inh 50.7 (no result: CSC inhib) | Mdm2-MdmX conf inactive
COc1ccc(C)cc1NC(=O)CSc1ccc(-c2ccccn2)nn1	Mdm2-MdmX inh 54 (no result: Calb FLC) | Mdm2-MdmX conf 55 | Full FLuc ctr 52
CCOC(=O)C1CSC2(CCC(c3ccccc3)CC2)N1 (configuration not stated)	none
CC(=O)OC[C@]12CC[C@H]3[C@@](C)(CC[C@H]4C(C)(C)CCC[C@]34C)[C@@H]1C[C@H](C1=CC(=O)O[C@@H]1OC(C)=O)O2	CSC inhib 132, Mdm2-MdmX inh 63 (no result: MPTP block, SKKanGAS inh, Calb FLC) | Mdm2-MdmX conf inactive
COc1ccccc1/C=C1\SC(=S)N(CC(=O)Nc2nnc(C)s2)C1=O	Beta cell apopt 98.0, CSC inhib 95.8, Mdm2-MdmX inh 93.5, Calb FLC inconclusive (no result: MPTP block) | Mdm2-MdmX conf inactive
CC(C)Cc1ccc(CN2CCCC(NC(=O)c3cnc4ccccn4c3=O)C2)cc1 (configuration not stated)	Mdm2-MdmX inh 60.0 | Mdm2-MdmX conf inactive
C=CCn1c(SCC(=O)c2c(N)n(C3CC3)c(=O)[nH]c2=O)nnc1-c1ccccc1OC	none (no result: Beta cell apopt, CSC inhib, SKKanGAS inh, Calb FLC)
CCN1C(=NCC2CC2)N[C@@H](c2cccc(C(F)(F)F)c2)C(C(=O)OC)=C1C	none
CCOc1cc(/C=C\[N+](=O)[O-])ccc1OCC(=O)Nc1ccccc1C	Beta cell apopt 80.0, CSC inhib 75.5, Mdm2-MdmX inh 96.3, SKKanGAS inh 58.5 | Mdm2-MdmX conf 100.1 | Full FLuc ctr 50.6
O=C(CCl)NCCCCCCCCCNC(=O)CCl	Mdm2-MdmX inh 64 | Mdm2-MdmX conf 42 | Full FLuc ctr 40
O=C(/C=C/c1ccc2c(c1)OCO2)Nc1nc2ccc(F)cc2s1	Mdm2-MdmX inh 73.1 | Mdm2-MdmX conf inactive
CN1CCN(c2ccc(Cl)cc2NC(=O)c2cc(=O)[nH]c3ccccc23)CC1	none (no result: SKKanGAS inh, Calb FLC)
Cc1cc(C)c2ccc(NN)nc2c1O	Mdm2-MdmX inh 59, SKKanGAS inh 68 | Mdm2-MdmX conf 41 | Full FLuc ctr 47
CCOc1ccc(N=Nc2cc(C(C)C)ccc2O)cc1	none
CCSc1ncc(Cl)c(C(=O)Nc2sc3c(c2C(=O)NCc2cccnc2)CCCC3)n1	Mdm2-MdmX inh 60 (no result: Beta cell apopt, CSC inhib) | Mdm2-MdmX conf inactive
COc1ccc(-c2csc(N(CCCN(C)C)C(=O)c3ccc(C(C)(C)C)cc3)n2)cc1	Mdm2-MdmX inh 53.8 | Mdm2-MdmX conf inactive
O=c1[nH]c(=O)n(C2CC(O)C(CO)O2)cc1Br (configuration not stated)	none (no result: Beta cell apopt, CSC inhib, Mdm2-MdmX inh, SKKanGAS inh, Calb FLC)
O=C(NCc1ccco1)c1ccc2c(=O)n(-c3ccccc3)c(=S)[nH]c2c1	Mdm2-MdmX inh 50.2 | Mdm2-MdmX conf inactive
Cc1cccnc1NCc1ccc(O)c2ncccc12	Mdm2-MdmX inh 57, SKKanGAS inh 67 (no result: Beta cell apopt) | Mdm2-MdmX conf inactive
CC(C)(C)c1ccc(/C=C(\c2nc3ccccc3[nH]2)S(=O)(=O)c2ccccc2)cc1	Beta cell apopt 108.1, CSC inhib 125.4, Mdm2-MdmX inh 92.5 | Mdm2-MdmX conf 99.8 | Full FLuc ctr 51.5
Cc1nc(SCC(=O)NC2CCS(=O)(=O)C2)c2c3c(sc2n1)CCCC3 (configuration not stated)	none (no result: Beta cell apopt, CSC inhib, SKKanGAS inh, Calb FLC)
COc1ccc([N+](=O)[O-])cc1NC(=O)C(C)c1ccccc1 (configuration not stated)	none
CC(C)CC(=O)NC(NC(=S)Nc1ccccc1)C(Cl)(Cl)Cl (configuration not stated)	none
CC(=O)n1cc([C@H]2C=C(C(=O)Nc3ccccc3)O[C@@H](OCc3ccc(CO)cc3)C2)c2ccccc21	Mdm2-MdmX inh 73.0 | Mdm2-MdmX conf inactive | Full FLuc ctr 70.5
CC(C)c1cccc(C(C)C)c1OC(=O)[C@H]1OC(c2ccc(Br)cc2)=C[C@@H]1c1ccc(Br)cc1	CSC inhib 111.1, Mdm2-MdmX inh 60.6 (no result: SKKanGAS inh, Calb FLC) | Mdm2-MdmX conf inactive
COC(=O)COc1ccc(S(=O)(=O)Nc2ccc3c(c2)OCO3)cc1	none
